The source made the active and inactive calls. Rule for the calls: active = hit-call score of the fitted dose curve at least 0.9, where 1 is the maximum; inactive = score below 0.9.
Tests used:
Conditions in all cases: mRNA level, 48 h; actives raise or lower the signal
[1] = read-out: Lipase C (LIPC), LIPC (gene 3990); assay: LTEA_HepaRG_LIPC: Life Technologies and Expression Analysis (LTEA) Assay for Lipase C (LIPC) using HepaRG (AID 2283514)
Summary of the method: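 HepaRG cells, 48 h after plating, treated in duplicate for 48 h in serum-free induction medium over 8 half-log concentrations from 100 uM, 0.5% DMSO. LIPC mRNA by TaqMan qRT-PCR normalized to ACTB/GAPDH/POLR2A; bidirectional fit versus DMSO.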

[2] = read-out: Lipoprotein lipase (LPL), LPL (gene 4023); assay: LTEA_HepaRG_LPL: Life Technologies and Expression Analysis (LTEA) Assay for Lipoprotein lipase (LPL) using HepaRG (AID 2283515)
Summary of the method: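 Differentiated HepaRG cells, plated 48 h, then exposed 48 h in serum-free induction medium to 8 concentrations (top 100 uM, half-log steps) in 0.5% DMSO, duplicate. LPL mRNA measured by qRT-PCR, normalized to ACTB, GAPDH and POLR2A.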

[3] = read-out: MicroRNA 122 (MIR122), gene 406906; assay: LTEA_HepaRG_MIR122: Life Technologies and Expression Analysis (LTEA) Assay for MicroRNA 122 (MIR122) using HepaRG (AID 2283516); note: the transcript read is the microRNA miR-122
Summary of the method: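 HepaRG plated 48 h, switched to serum-free induction medium, then treated in duplicate for 48 h (100 uM top, half-log steps, 0.5% DMSO vehicle). RNA isolated, qRT-PCR performed, concentration-response fitted both directions relative to DMSO.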

[4] = read-out: matrix metalloproteinase-10 (MMP10), MMP10 (gene 4319); assay: LTEA_HepaRG_MMP10: Life Technologies and Expression Analysis (LTEA) Assay for matrix metalloproteinase-10 (MMP10) using HepaRG (AID 2283517)
Summary of the method: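 Differentiated HepaRG cells in serum-free induction medium exposed 48 h in duplicate to 8-point half-log series up to 100 uM in 0.5% DMSO. mRNA quantified by qRT-PCR, normalised to ACTB, GAPDH, POLR2A; bidirectional fit versus DMSO.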

MYC, MYC (gene 4609) = assay: LTEA_HepaRG_MYC: Life Technologies and Expression Analysis (LTEA) Assay for MYC using HepaRG (AID 2283518)
Summary of the method: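 Differentiated HepaRG cells exposed 48 h in serum-free induction medium to 8 concentrations (top 100 uM, half-log steps; 0.5% DMSO), duplicate. MYC mRNA measured by Fluidigm qRT-PCR, normalized to ACTB, GAPDH, POLR2A; bidirectional fit versus DMSO.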

[5] = read-out: matrix metalloproteinase-3 (MMP3), MMP3 (gene 4314); assay: LTEA_HepaRG_MMP3: Life Technologies and Expression Analysis (LTEA) Assay for matrix metalloproteinase-3 (MMP3) using HepaRG (AID 2283519)
Summary of the method: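 HepaRG cells (~100,000/well) in serum-free induction medium were dosed in duplicate for 48 h with an 8-point half-log series from 100 uM, 0.5% DMSO. MMP3 mRNA was quantified by Fluidigm TaqMan qRT-PCR, normalized to three housekeeping genes.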

[6] = read-out: Paternally Expressed 10 (PEG10), PEG10 (gene 23089); assay: LTEA_HepaRG_PEG10: Life Technologies and Expression Analysis (LTEA) Assay for Paternally Expressed 10 (PEG10) using HepaRG (AID 2283520)
Summary of the method: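 HepaRG, 48 h post-plating → serum-free induction medium → 48 h chemical exposure (duplicate, 8-pt, max 100 uM, half-log, 0.5% DMSO) → lysis in RLT → TaqMan qRT-PCR for PEG10, ACTB/GAPDH/POLR2A normalisation.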

[7] = read-out: Protein phosphatase 2A (PPP2R4), PTPA (gene 5524); assay: LTEA_HepaRG_PPP2R4: Life Technologies and Expression Analysis (LTEA) Assay for Protein phosphatase 2A (PPP2R4) using HepaRG (AID 2283522)
Summary of the method: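 Readout is PPP2R4 transcript level by microfluidic qRT-PCR after 48 h chemical treatment of human HepaRG liver cells. Concentrations spanned 100 uM downward in half-log steps; gain or loss of signal was fitted relative to DMSO.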

[8] = read-out: Phosphatase and tensin (PTEN), PTEN (gene 5728); assay: LTEA_HepaRG_PTEN: Life Technologies and Expression Analysis (LTEA) Assay for Phosphatase and tensin (PTEN) using HepaRG (AID 2283523)
Summary of the method: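 HepaRG cells, 48 h after plating, exposed in duplicate for 48 h in serum-free induction medium to 8 half-log concentrations up to 100 uM (0.5% DMSO). PTEN mRNA by qRT-PCR, normalized to ACTB, GAPDH, POLR2A; bidirectional fit versus DMSO.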

[9] = read-out: solute carrier (SLC22A1), SLC22A1 (gene 6580); assay: LTEA_HepaRG_SLC22A1: Life Technologies and Expression Analysis (LTEA) Assay for solute carrier (SLC22A1) using HepaRG (AID 2283524)
Summary of the method: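 Differentiated human HepaRG cells in serum-free induction medium, exposed 48 h in duplicate to 8-point half-log series from 100 µM top in 0.5% DMSO. SLC22A1 mRNA by TaqMan qRT-PCR normalized to ACTB, GAPDH, POLR2A; bidirectional fit versus DMSO.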

[10] = read-out: Pyruvate Dehydrogenase Kinase 4 (PDK4), PDK4 (gene 5166); assay: LTEA_HepaRG_PDK4: Life Technologies and Expression Analysis (LTEA) Assay for Pyruvate Dehydrogenase Kinase 4 (PDK4) using HepaRG (AID 2283525)
Summary of the method: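 HepaRG cells plated 48 h, then switched to serum-free induction medium and exposed in duplicate for 48 h to 8 half-log concentrations from 100 uM in 0.5% DMSO. PDK4 mRNA measured by qRT-PCR, normalized to ACTB, GAPDH and POLR2A; bidirectional fit versus DMSO.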

[11] = read-out: NAD(P)H dehydrogenase [quinone] 1 (NQO1), NQO1 (gene 1728); assay: LTEA_HepaRG_NQO1: Life Technologies and Expression Analysis (LTEA) Assay for NAD(P)H dehydrogenase [quinone] 1 (NQO1) using HepaRG (AID 2283526)
Summary of the method: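 HepaRG, 48 h post-plating → serum-free induction medium → test chemical 48 h (duplicate, 100 uM top, half-log x8, 0.5% DMSO) → RNA isolation → qRT-PCR, ACTB/GAPDH/POLR2A normalization; bidirectional curve fit vs DMSO baseline.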

[12] = read-out: Nuclear factor erythroid 2-related factor 2 (Homo sapiens) (UniProt Q16236); assay: LTEA_HepaRG_NFE2L2: Life Technologies and Expression Analysis (LTEA) Assay for Nuclear factor erythroid 2-related factor 2 (NFE2L2) Transcription Factor using HepaRG (AID 2283527)
Summary of the method: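 Differentiated human HepaRG cells, serum-free induction medium, exposed 48 h in duplicate to eight half-log concentrations up to 100 uM in 0.5% DMSO. NFE2L2 mRNA by Fluidigm TaqMan qRT-PCR, normalised to ACTB, GAPDH, POLR2A; bidirectional change versus DMSO.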

[13] = read-out: succinate dehydrogenase complex iron sulfur subunit B (SDHB), SDHB (gene 6390); assay: LTEA_HepaRG_SDHB: Life Technologies and Expression Analysis (LTEA) Assay for succinate dehydrogenase complex iron sulfur subunit B (SDHB) using HepaRG (AID 2283528)
Summary of the method: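 SDHB transcript level read by TaqMan qRT-PCR, housekeeping-normalised (ACTB, GAPDH, POLR2A), after 48 h chemical treatment of plated HepaRG cells; eight concentrations top 100 uM, half-log steps, 0.5% DMSO, duplicates; fitted both directions against DMSO.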

[14] = read-out: Signal transducer and activator of transcription 3 (Homo sapiens) (UniProt P40763); assay: LTEA_HepaRG_STAT3: Life Technologies and Expression Analysis (LTEA) Assay for Signal transducer and activator of transcription (STAT3) using HepaRG (AID 2283529)
Summary of the method: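 Differentiated HepaRG cells, serum-free induction medium, dosed 48 h in duplicate, 8 half-log concentrations from 100 uM in 0.5% DMSO. STAT3 mRNA by qRT-PCR, normalised to ACTB, GAPDH, POLR2A; bidirectional fit versus DMSO.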

[15] = read-out: solute carrier (SLCO1B1), SLCO1B1 (gene 10599); assay: LTEA_HepaRG_SLCO1B1: Life Technologies and Expression Analysis (LTEA) Assay for solute carrier (SLCO1B1) using HepaRG (AID 2283530)
Summary of the method: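 Differentiated human HepaRG cells were exposed for 48 h in serum-free induction medium to eight half-log concentrations, top 100 uM, in 0.5% DMSO. SLCO1B1 mRNA was measured by qRT-PCR, normalized to ACTB, GAPDH and POLR2A, and fitted bidirectionally against DMSO.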

[16] = read-out: sulfotransferase 2A1 (SULT2A1), SULT2A1 (gene 6822); assay: LTEA_HepaRG_SULT2A1: Life Technologies and Expression Analysis (LTEA) Assay for sulfotransferase 2A1 (SULT2A1) using HepaRG (AID 2283531)
Summary of the method: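 HepaRG human liver cells, 48 h exposure in serum-free induction medium to 8 half-log concentrations topping at 100 µM (0.5% DMSO), duplicate wells. SULT2A1 mRNA measured by TaqMan qRT-PCR, normalized to ACTB/GAPDH/POLR2A; bidirectional fit against DMSO.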

[17] = read-out: Transforming Growth Factor (TGFA), TGFA (gene 7039); assay: LTEA_HepaRG_TGFA: Life Technologies and Expression Analysis (LTEA) Assay for Transforming Growth Factor (TGFA) using HepaRG (AID 2283532)
Summary of the method: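 Differentiated HepaRG cells exposed 48 hours in serum-free induction medium, 0.5% DMSO vehicle, 8-point half-log series from 100 uM, in duplicate. TGFA mRNA by TaqMan qRT-PCR, normalised to ACTB, GAPDH, POLR2A; bidirectional fit versus DMSO.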

[18] = read-out: Nuclear factor NF-kappa-B p105 subunit (Homo sapiens) (UniProt P19838); assay: LTEA_HepaRG_NFKB1: Life Technologies and Expression Analysis (LTEA) Assay for Nuclear Factor Kappa B Subunit 1 (NFKB1) using HepaRG (AID 2283521)
Summary of the method: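 NFKB1 transcript was measured by TaqMan qRT-PCR on Fluidigm arrays, normalised to three housekeeping genes and fitted in both directions against 0.5% DMSO. HepaRG cells were dosed in duplicate for 48 h in serum-free induction medium, eight half-log steps from 100 uM.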

Sequence of Signal transducer and activator of transcription 3 (Homo sapiens) (P40763 whole entry, looked up): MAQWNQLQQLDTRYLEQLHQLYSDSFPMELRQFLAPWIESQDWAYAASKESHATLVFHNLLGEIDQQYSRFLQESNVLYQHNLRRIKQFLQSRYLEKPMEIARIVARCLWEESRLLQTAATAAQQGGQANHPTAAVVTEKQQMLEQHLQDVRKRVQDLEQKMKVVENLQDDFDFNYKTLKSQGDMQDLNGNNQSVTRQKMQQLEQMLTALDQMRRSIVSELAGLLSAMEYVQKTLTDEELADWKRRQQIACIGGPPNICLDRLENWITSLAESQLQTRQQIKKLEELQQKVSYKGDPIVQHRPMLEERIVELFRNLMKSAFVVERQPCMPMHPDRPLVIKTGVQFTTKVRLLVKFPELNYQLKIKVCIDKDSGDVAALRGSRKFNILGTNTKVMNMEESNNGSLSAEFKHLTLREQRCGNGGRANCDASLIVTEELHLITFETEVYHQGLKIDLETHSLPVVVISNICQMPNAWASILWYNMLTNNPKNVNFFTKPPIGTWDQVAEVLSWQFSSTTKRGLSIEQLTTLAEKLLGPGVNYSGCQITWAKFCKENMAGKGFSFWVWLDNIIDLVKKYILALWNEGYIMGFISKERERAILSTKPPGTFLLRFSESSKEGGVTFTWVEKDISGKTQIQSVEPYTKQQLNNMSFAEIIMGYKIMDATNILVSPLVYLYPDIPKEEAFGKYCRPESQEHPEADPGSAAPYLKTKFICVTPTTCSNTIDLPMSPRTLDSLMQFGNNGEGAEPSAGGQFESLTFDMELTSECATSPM
Sequence of Nuclear factor erythroid 2-related factor 2 (Homo sapiens) (Q16236 whole entry, looked up): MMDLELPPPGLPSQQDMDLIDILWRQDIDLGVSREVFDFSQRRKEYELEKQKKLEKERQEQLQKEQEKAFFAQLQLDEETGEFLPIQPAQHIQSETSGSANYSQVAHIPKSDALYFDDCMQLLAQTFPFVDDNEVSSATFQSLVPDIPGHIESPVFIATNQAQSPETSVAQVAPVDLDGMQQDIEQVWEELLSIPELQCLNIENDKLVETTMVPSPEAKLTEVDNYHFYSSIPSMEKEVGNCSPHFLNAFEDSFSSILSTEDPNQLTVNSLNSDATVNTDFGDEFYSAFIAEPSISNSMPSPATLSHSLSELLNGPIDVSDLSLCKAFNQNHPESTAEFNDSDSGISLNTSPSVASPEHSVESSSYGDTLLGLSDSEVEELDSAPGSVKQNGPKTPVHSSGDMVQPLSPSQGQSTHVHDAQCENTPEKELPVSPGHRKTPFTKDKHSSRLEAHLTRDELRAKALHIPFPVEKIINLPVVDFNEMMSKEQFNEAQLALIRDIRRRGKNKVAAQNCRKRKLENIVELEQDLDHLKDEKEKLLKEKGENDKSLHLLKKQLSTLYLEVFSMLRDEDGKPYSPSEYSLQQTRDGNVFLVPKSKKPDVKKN
Sequence of Nuclear factor NF-kappa-B p105 subunit (Homo sapiens) (P19838 whole entry, looked up): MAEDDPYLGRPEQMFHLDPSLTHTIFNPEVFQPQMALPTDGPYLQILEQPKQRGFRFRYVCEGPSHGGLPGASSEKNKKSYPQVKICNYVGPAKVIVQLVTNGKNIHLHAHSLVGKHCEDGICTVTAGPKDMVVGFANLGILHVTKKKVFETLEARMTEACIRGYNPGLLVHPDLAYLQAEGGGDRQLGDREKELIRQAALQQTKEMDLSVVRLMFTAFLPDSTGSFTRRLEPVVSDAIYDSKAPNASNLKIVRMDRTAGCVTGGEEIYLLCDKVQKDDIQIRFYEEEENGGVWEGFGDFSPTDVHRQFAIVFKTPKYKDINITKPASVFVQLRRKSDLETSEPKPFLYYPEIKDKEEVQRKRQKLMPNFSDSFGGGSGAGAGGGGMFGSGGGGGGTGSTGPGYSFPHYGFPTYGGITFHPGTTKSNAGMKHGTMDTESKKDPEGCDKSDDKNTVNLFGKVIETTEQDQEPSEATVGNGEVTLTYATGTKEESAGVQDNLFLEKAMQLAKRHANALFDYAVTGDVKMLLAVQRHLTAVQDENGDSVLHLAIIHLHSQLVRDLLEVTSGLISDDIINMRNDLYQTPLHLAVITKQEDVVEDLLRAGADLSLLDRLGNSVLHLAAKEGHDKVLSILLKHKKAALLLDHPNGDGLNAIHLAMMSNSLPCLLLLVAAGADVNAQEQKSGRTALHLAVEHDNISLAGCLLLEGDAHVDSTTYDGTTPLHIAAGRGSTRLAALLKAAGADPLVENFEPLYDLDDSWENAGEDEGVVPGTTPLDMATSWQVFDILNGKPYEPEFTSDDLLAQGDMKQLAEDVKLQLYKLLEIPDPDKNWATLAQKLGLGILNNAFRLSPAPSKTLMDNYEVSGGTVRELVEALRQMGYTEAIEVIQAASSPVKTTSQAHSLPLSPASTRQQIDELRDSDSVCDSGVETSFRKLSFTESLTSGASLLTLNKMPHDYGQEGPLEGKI

Structure (SMILES) | outcome [1] | outcome [2] | outcome [3] | outcome [4] | outcome (MYC, MYC (gene 4609)) | outcome [5] | outcome [6] | outcome [7] | outcome [8] | outcome [9] | outcome [10] | outcome [11] | outcome [12] | outcome [13] | outcome [14] | outcome [15] | outcome [16] | outcome [17] | AC50 [6] | outcome [18]
Cc1ncc(CO)c(CO)c1O | inactive | inactive | inactive | inactive | inactive | inactive | inactive | inactive | inactive | inactive | inactive | inactive | inactive | inactive | inactive | inactive | inactive | inactive |  | 
O=C(O)c1ccccc1-n1cc(C(=O)O)c(=O)c2cc(Nc3c(F)cc(F)cc3Cl)c(Cl)cc21 | inactive | inactive | inactive | inactive | inactive | inactive |  | inactive | inactive | inactive | inactive | inactive | inactive | inactive | inactive | inactive | inactive | inactive | 21.1 µM (active) | inactive
CCCCOC(=O)c1ccc(O)cc1 | inactive | inactive | inactive | inactive | inactive | inactive | inactive |  | inactive | inactive | inactive | inactive | inactive | inactive | inactive | inactive | inactive | inactive |  | 

— PubChem BioAssay (EPA / NIEHS)
